Screening results as filed in PubChem BioAssay.
Compounds with a hit are over-represented: about 2.2% of the library has one in this group of screens.
ZTA DNA inh: counter-screen for EBNA-1 inhibitors: inhibitors of Epstein-Barr virus ZTA; P03206; ZTA-DNA binding, fluorescence polarization; inhibition, % at 11 µM; 320,000 compounds, 0.15% hits; in the data active = inhibition above about 33%
Target sequence (P03206 whole entry, looked up): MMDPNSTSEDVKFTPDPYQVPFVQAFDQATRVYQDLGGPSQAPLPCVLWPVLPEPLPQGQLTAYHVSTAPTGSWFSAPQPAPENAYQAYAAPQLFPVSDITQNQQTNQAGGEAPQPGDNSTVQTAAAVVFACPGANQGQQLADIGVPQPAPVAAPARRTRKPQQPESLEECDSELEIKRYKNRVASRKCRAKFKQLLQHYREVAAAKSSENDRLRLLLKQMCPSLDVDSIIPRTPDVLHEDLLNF
NALP3 yeast inh: NALP3 inhibition in yeast. Yeast reconstituted NLRP3/ASC/caspase-1, beta-gal luminescence, 24 h. inhibition, % at 10 µM. 330,000 compounds, 0.39% hits;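 active = inhibition of 50% or more; inactive = inhibition below 50%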
NALP1 yeast inh: blocks the NALP1 inflammasome reconstituted in yeast | S. cerevisiae NALP1/ASC/caspase-1 growth, X-gal OD620, 72 h | 280,000 compounds, 0.61% hits | AID 2071 | inhibition, % at 10 µM; in the data active = inhibition mostly above about 24%, no sharp cut-off; inactive = mostly below about 32%
PolyA inh: blocks polyadenylation in yeast reporter cells | S. cerevisiae SKY197-pL101 polyadenylation reporter, beta-gal luminescence; efflux-impaired pdr1/pdr3 knockout yeast; score 100 = 6 SD above DMSO | activity score, % at 12 µM | 300,000 compounds, 0.02% hits;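 active = lowest replicate activity score at least 50, where 100 means six control SD above control mean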;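 note: yeast exposed to compound for 9 h at 30 °C; higher score means more reporter readthrough which indicates perturbed polyadenylation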
dFosB act: activators of mouse delta FosB homodimer | P13346 | AID 493131 | purified delta FosB, TAMRA-CDK5 oligo fluorescence polarization; percent of positive-control signal above neutral wells | activation, % at 25 µM | 340,000 compounds, 0.99% hits;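 active = mean activation above about 17%, with every replicate also reaching it, limit read from the data, passing the limit was not always enough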
Target sequence (P13346 whole entry, looked up): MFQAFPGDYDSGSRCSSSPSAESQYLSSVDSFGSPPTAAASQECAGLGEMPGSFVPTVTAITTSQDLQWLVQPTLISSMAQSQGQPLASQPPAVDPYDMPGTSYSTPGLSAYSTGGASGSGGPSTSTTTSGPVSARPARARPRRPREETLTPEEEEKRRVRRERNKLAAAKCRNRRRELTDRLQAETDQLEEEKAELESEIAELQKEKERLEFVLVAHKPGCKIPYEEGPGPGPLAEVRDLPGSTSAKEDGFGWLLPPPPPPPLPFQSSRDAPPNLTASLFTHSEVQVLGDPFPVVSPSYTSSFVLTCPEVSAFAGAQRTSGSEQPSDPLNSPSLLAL
EBNA-1 inh: blocks EBNA-1 binding to DNA; EBNA-1 DNA binding, fluorescence polarization; inhibition, % at 14.8 µM; 300,000 compounds, 0.34% hits; in the data active = inhibition above about 28%
NALP3 yeast conf: confirmation of NALP3 inhibitors in yeast. shares compounds with NALP3 yeast inh. yeast expressing human NALP3, luminescence. inhibition, % at 10 µM. 1,300 compounds, 81% hits; in the data active = inhibition above about 48%
Casp1 ASC ctr: active in yeast caspase-1-ASC counter-screen for NALP3 inhibitors; shares compounds with NALP3 yeast inh; yeast expressing Caspase-1-ASC, luminescence counter screen; inhibition, % at 10 µM; 1,000 compounds, 66% hits; AID 488784
NALP3 retest: yeast NALP3 inhibition, confirmed on retest; inhibition, % at 10 µM; 1,000 compounds, 53% hits; shares compounds with NALP3 yeast inh; AID 488794; yeast expressing human NALP3, luminescence read-out
Of the large screens only hits and unclear results are named; the others gave an inactive call (follow-up assays come after a bar, where shown). Cut-off read from the data, not from the text of the source, unless noted: active = inhibition above about 50%; inactive = the rest.

CC(Cl)C(=O)NNC(=O)CNS(=O)(=O)c1ccccc1 (configuration not stated)	none
O=C(NC1CC1)c1cc2c(s1)-c1ccccc1OC2	NALP3 yeast inh 60, NALP1 yeast inh 34 | NALP3 yeast conf 74 | Casp1 ASC ctr 57 | NALP3 retest inactive
CN(C(=O)COc1ncnc2sccc12)C1CCCCC1	none (no result: NALP1 yeast inh, PolyA inh, EBNA-1 inh)
CC(=O)N1CCOc2ccc(S(=O)(=O)NC[C@H]3O[C@@H](n4ccc(=O)[nH]c4=O)[C@H](O)[C@@H]3O)cc21	none (no result: ZTA DNA inh, NALP3 yeast inh, NALP1 yeast inh, PolyA inh, EBNA-1 inh)
CCCOc1ncnc2c1[nH]c1ccccc12	NALP3 yeast inh 73.8 | NALP3 yeast conf 87.5 | Casp1 ASC ctr 81.2 | NALP3 retest 75.6
OC(CN1C2=NCCN2c2ccccc21)c1ccc2c(c1)OCO2 (configuration not stated)	NALP3 yeast inh 57 | NALP3 yeast conf 82 | Casp1 ASC ctr inactive | NALP3 retest inactive
Cc1cccc(NC(=O)c2ccccc2NC(=O)c2ccccc2)n1	none
Cc1ccc(NS(=O)(=O)c2ccc(NC(=O)c3ccccc3C(=O)O)cc2)c(C)c1	none (no result: NALP1 yeast inh)
O=C(CSc1nnc(-c2ccc(O)cc2)o1)Nc1cccc(O)c1	none
Cc1ccccc1C(=O)Nc1ccc(N(C)C)c2ccccc12	none
CC(=O)N1N=C(c2ccc3ccccc3c2)OC1(C)C	NALP3 yeast inh 63.1, NALP1 yeast inh 60.3 | NALP3 yeast conf inactive
CN(C(=O)COC(=O)/C=C/c1ccc(Cl)c(Cl)c1)c1c(N)n(Cc2ccccc2)c(=O)[nH]c1=O	none (no result: NALP1 yeast inh)
CC(C)N1CCc2c(sc(NC(=O)Cc3ccccc3)c2C(N)=O)C1	none
O=C(c1ccccn1)c1conc1C(=O)c1ccc(Br)cc1	NALP3 yeast inh 69 | NALP3 yeast conf 83 | Casp1 ASC ctr 84 | NALP3 retest 60
Cc1ccc(CCNC(=O)c2ccc(NC3=NC4CS(=O)(=O)CC4S3)cc2)cc1 (configuration not stated)	none
CCN(CC)CCCC(C)Nc1c2ccc(Cl)cc2nc2ccc(OC)cc12 (configuration not stated)	none (no result: ZTA DNA inh, NALP3 yeast inh, PolyA inh, dFosB act, EBNA-1 inh)
CN(C)CCCN(C(=O)c1ccco1)c1nc2ccc(Br)cc2s1	none
COc1ccc(NC(=O)CN2CCN(S(=O)(=O)N3CCCCCC3)CC2)cc1	none
Brc1ccc(-c2cn3c(n2)SCC3)cc1	NALP3 yeast inh 59.0 | NALP3 yeast conf 63.7 | Casp1 ASC ctr 62.8 | NALP3 retest 61.2
O=c1cc(CSc2nnc(Nc3ccccc3)s2)nc2sccn12	none (no result: PolyA inh)
Cc1ccc(S(=O)(=O)/N=C(\N)Nc2nc(C)c3cc(C)ccc3n2)cc1	none
Oc1c(Cl)cc(Cl)cc1CNc1ccccn1	NALP3 yeast inh 51.7 (no result: ZTA DNA inh, EBNA-1 inh) | NALP3 yeast conf 67.2 | Casp1 ASC ctr inactive | NALP3 retest inactive
Cc1ccc(C(=O)Cn2cnc3ccccc3c2=O)cc1	NALP3 yeast inh 52 (no result: PolyA inh) | NALP3 yeast conf 64 | Casp1 ASC ctr inactive | NALP3 retest inactive
NCCNC[C@@H]1COC2(CCCCCCCCCCC2)O1	NALP3 yeast inh 58.6 | NALP3 yeast conf 74.5
O=C(OCC(=O)N1CCCc2ccccc21)c1cc(Br)ccc1O	none (no result: NALP1 yeast inh)
CC1(C)C(Cl)C(=O)C(C(=O)c2ccccc2)C(=O)C1Cl (configuration not stated)	none
COc1ccc(CCNC(=O)c2ccc3ccccc3n2)cc1	NALP3 yeast inh 52 | NALP3 yeast conf 67 | Casp1 ASC ctr inactive | NALP3 retest inactive
Cc1cc(NC(=O)CSc2nnc(COc3cccc(C)c3C)n2Cc2ccco2)no1	none
CNc1nc(N)c([N+](=O)[O-])c(Nc2cccc(Cl)c2)n1	NALP3 yeast inh 60.4 (no result: dFosB act) | NALP3 yeast conf 65.9
COc1ccc(C(=O)Nc2c(N)nc(SCC(=O)Nc3ccc(NC(C)=O)cc3)[nH]c2=O)cc1	none
CCOC(=O)c1ccc2nc3c(cc2c1)CCS3	NALP3 yeast inh 56 | NALP3 yeast conf 66 | Casp1 ASC ctr 66 | NALP3 retest inactive
COc1ccc(Nc2nnc(SCC(=O)NC3CC3)s2)cc1	none (no result: NALP1 yeast inh, PolyA inh, EBNA-1 inh)
Cc1ccc(C(=O)N2CCN(c3nc4ccccc4n3C)CC2)cc1	none
Cc1ccc(-c2nc(S(=O)(=O)c3ccc(C)cc3)c(N(C)C)o2)cc1	NALP3 yeast inh 71 | NALP3 yeast conf 66 | Casp1 ASC ctr 82 | NALP3 retest 62
CCN(CC)c1nc(C(N)=O)cc(-c2ccccc2)n1	NALP3 yeast inh 53.1 | NALP3 yeast conf inactive | Casp1 ASC ctr 64.7 | NALP3 retest inactive
CC1CCN(c2ccc(-c3cccs3)nn2)CC1	NALP3 yeast inh 52 | NALP3 yeast conf 79
Cc1nc2ccc(Nc3nc4cc(S(=O)(=O)N5CCOCC5)ccc4o3)cc2s1	none | NALP3 yeast conf inactive | Casp1 ASC ctr inactive | NALP3 retest inactive
O=C(NCCCCc1ccccc1)c1cccc(Br)c1	NALP3 yeast inh 53 | NALP3 yeast conf 69 | Casp1 ASC ctr 57 | NALP3 retest inactive
C#CCOCCOCCOCCNc1nc(N2CCOCC2)nc(N2CCN(C(=O)CCCCCCCCCCNC(=O)Cn3cc(CCCCCN)nn3)CC2)n1	none (no result: NALP1 yeast inh, PolyA inh)
Nn1c(SCc2ccc(Br)cc2)nnc1-c1ccccn1	NALP3 yeast inh 65 | NALP3 yeast conf 67 | Casp1 ASC ctr 54 | NALP3 retest 56
CCSc1nnc(NC(=O)c2ccccn2)s1	NALP3 yeast inh 55 | NALP3 yeast conf 61
COc1ccc(NC(=O)C#Cc2ccccc2)cc1	NALP3 yeast inh 67 | NALP3 yeast conf 76 | Casp1 ASC ctr inactive | NALP3 retest 62
CCOc1ccc(N2C(=O)CC(Cc3cc(C)cc(C)c3)C2=O)cc1 (configuration not stated)	none (no result: ZTA DNA inh, EBNA-1 inh)
CCCN(c1ccccc1C(=O)O)S(=O)(=O)c1ccc2c(c1)n(C)c(=O)n2C	none
O=C(Nc1ccc2c(c1)OCCO2)c1cccc(Cl)c1	NALP3 yeast inh 53 | NALP3 yeast conf 70 | Casp1 ASC ctr inactive | NALP3 retest inactive
Oc1ccc(N=Cc2ccc(OCc3ccccc3)cc2)cc1	NALP3 yeast inh 51 | NALP3 yeast conf inactive
Cn1cc(Br)c(C(=O)N/N=C/c2cc3c(cc2Cl)OCO3)n1	none (no result: ZTA DNA inh, EBNA-1 inh)
c1ccc2c(c1)CSc1ccccc1N2	NALP3 yeast inh 53.3 (no result: NALP1 yeast inh, dFosB act) | NALP3 yeast conf inactive
C=Cc1ncc(OC)c2c1[nH]c1ccccc12	NALP3 yeast inh 60.1 (no result: NALP1 yeast inh) | NALP3 yeast conf 73.8 | Casp1 ASC ctr 80.8 | NALP3 retest 63.6
